# Laboratory results taken from PubChem BioAssay (Tox21).
# Results filed as inconclusive are left out. Where a call stands in place of a potency, no number is given. Unmarked numbers belong to inactive results. Activity calls are given as the source filed them. The call rests on the fitted dose curve; in most records, active means well fitted inhibition curve with a large enough effect in the repeat runs; inconclusive means weak or mixed curves; inactive means no such curve, though single readings can be large or run the other way.
# Target: Cytochrome P450 3A4 (Homo sapiens) (UniProt P08684)
# Assay: Cytochrome P450 Family 3 Subfamily A Member 4 (CYP3A4) small molecule antagonists: luciferase reporter qHTS assay (AID 1671201); further: nearly all actives have a fitted effect of over 50% in size
# Conditions: P450-Glo CYP3A4 enzyme, luciferin luminescence, 1 h; series mostly up to 115 µM
# From the text: National Center for Advancing Translational Sciences [NCATS]
# U.S. Environmental Protection Agency [EPA]
# National Institutes of Environmental Health Sciences [NIEHS]
# National Toxicology Program [NTP]
# U.S. Food and Drug Administration [FDA]
# Cytochrome P450 (CYP) enzymes are membrane-bound hemeproteins that play a key role in metabolism of drugs and xenobiotics. Evaluation of the effect of chemicals on CYP isozymes is useful to minimize the adverse drug reactions and toxicities in drug development process. Tox21 chemicals were tested for their effect on CYP enzyme activities by using P450-Glo (TM) screening systems (Promega Corporation, Madison, WI). These systems provide a luminescent method containing proluciferin substrates and are converted to luciferin products by CYP isozymes. The luciferin products formed are detected with a luciferin detection reagent, and the amount of light produced is proportional to CYP activity. P450-Glo (TM) CYP3A4 screening system (Catalog. No. V9910) was used to detect the compounds that interfere in CYP3A4 activity. The positive control compound used for CYP3A4 assay is ketoconazole (Sigma-Aldrich, St. Louis, MO).
# Tox21 Assay Protocol Summary:
# Two ul of enzyme-substrate mix was dispensed into medium binding white/solid 1536-well plates (Greiner Bio-One North America Inc., Monroe, NC) using a BioRaptr Flying Reagent Dispenser (FRD, Beckman Coulter, Brea, CA). Compounds dissolved in DMSO and positive control (ketoconazole) were transferred to the assay plates at 23 nl using a Pintool station (Wako, San Diego, CA). The assay plates were incubated at room temperature for 10 min. Then 2 ul of NADPH regeneration solution was added to each well of the assay plates using an FRD and incubated at room temperature for 1 h. The reaction was stopped by adding 4 ul of detection reagent using an FRD and after 20 min incubation at room temperature the luminescence signal was measured using a ViewLux plate reader (Perkin Elmer, Shelton, CT). Data were expressed as relative luminescence units.
# Potency means the concentration at half of the fitted maximal effect.
# Sequence of Cytochrome P450 3A4 (Homo sapiens) (P08684 whole entry, looked up): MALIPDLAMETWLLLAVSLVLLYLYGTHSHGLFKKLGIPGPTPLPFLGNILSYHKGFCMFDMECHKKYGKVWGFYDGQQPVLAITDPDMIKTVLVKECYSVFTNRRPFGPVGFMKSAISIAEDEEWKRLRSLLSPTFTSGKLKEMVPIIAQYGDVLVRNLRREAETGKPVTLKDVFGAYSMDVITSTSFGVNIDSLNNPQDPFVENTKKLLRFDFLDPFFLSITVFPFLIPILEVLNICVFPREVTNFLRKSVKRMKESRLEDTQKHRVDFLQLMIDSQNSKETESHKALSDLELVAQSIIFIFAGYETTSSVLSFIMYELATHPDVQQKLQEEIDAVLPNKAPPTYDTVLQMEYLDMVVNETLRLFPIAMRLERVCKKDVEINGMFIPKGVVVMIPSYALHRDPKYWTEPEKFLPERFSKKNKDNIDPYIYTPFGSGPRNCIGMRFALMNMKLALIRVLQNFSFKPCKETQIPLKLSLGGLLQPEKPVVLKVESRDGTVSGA
SMILES,Potency,"activity change, negative = inhibition"
c1ccc(-c2ccccc2-c2ccccc2)cc1,inactive,–
Cc1ccc(S(=O)(=O)C(I)I)cc1,39.9 µM (active),–
ClC(c1ccccc1)(c1ccccc1)c1ccccc1,inactive,–
C=CC(=O)OCC(Br)CBr (stereo not given),inactive,–
CCCCC/C=C\C=C\C(=O)OCC,16.6 µM (active),–
CCCCCCCCCC[N+](C)(CCCCCCCCCC)CCC[Si](OC)(OC)OC,28.3 µM (active),–
CN(C[C@@H](CC[N+]12CCC(C3CCCCC3)(CC1)CC2)c1ccc(Cl)c(Cl)c1)C(=O)c1cc(C(F)(F)F)cc(C(F)(F)F)c1,2.24 µM (active),–
Nc1c(Br)cc([N+](=O)[O-])cc1Br,inactive,–
CCCCCCCCOC(=O)c1cc(O)c(O)c(O)c1,35.6 µM (active),–
O=C1OCc2ccccc21,inactive,–
CCN(CC)c1ccc(C=O)c(O)c1,inactive,–
CSc1nnc(C(C)(C)C)c(=O)[nH]1,inactive,–
N#CCCOCCC#N,inactive,–
CC/C=C\C/C=C\C/C=C\CCCCCCCC(=O)OC,20 µM (active),–
O=C(NCc1ncc(C(F)(F)F)cc1Cl)c1c(Cl)cccc1Cl,8.94 µM (active),–
CCc1c(C)cc(N)c(CC)c1N,15.9 µM (active),–
C[C@H]1O[C@@H](O[C@H]2CC[C@@]3(C)[C@H](CC[C@@H]4[C@@H]3C[C@@H](O)[C@]3(C)[C@@H](C5=CC(=O)OC5)CC[C@]43O)C2)C[C@H](O)[C@@H]1O[C@H]1C[C@H](O)[C@H](O[C@H]2C[C@H](O)[C@H](O[C@@H]3O[C@H](CO)[C@@H](O)[C@H](O)[C@H]3O)[C@@H](C)O2)[C@@H](C)O1,inactive,–
N#Cc1nc(Cl)c(Cl)c(Cl)c1Cl,inactive,–
CCC(O)CO (stereo not given),inactive,–
NCc1ccco1,inactive,–

SMILES,Potency,"activity change, negative = inhibition"
C=C[Si](C)(C)Cl,–,0.89% [at 10.5 µM]
Nc1ccc2c(S(=O)(=O)O)cccc2c1S(=O)(=O)O,inactive,–
C=C(C)CCO,inactive,–
Cc1c[nH]c(=O)[nH]c1=O,inactive,–
O=[N+]([O-])c1ccc(CO)cc1,inactive,–
C1CCSC1,inactive,–
CCOc1nc(F)cc2nc(S(=O)(=O)Nc3c(Cl)cccc3C(=O)OC)nn12,35.6 µM (active),–
C/C(=N\[Si](C)(C)C)O[Si](C)(C)C,inactive,–
O=C1C=CC(=O)N1c1cccc(N2C(=O)C=CC2=O)c1,inactive,–
CCCCCCCCSCc1cc(C)c(O)c(CSCCCCCCCC)c1,inactive,–
Oc1ccc(C2(c3ccc(O)c(C4CCCCC4)c3)CCCCC2)cc1C1CCCCC1,14.2 µM (active),–
Cc1cc(F)ccc1-c1cc(N2CC[C@@H](O)[C@H]2CO)ncc1N(C)C(=O)C(C)(C)c1cc(C(F)(F)F)cc(C(F)(F)F)c1,3.12 µM (active),–
C=C(C)C1CCC(C)CC1O (stereo not given),inactive,–
O=C(O)CN(CCCN(CC(=O)O)CC(=O)O)CC(=O)O,–,-1.42% [at 23.6 µM]
CC(=O)CC(N)=O,inactive,–
Cc1c(Cl)c(=O)oc2cc(O)ccc12,inactive,–
C/C=C/C(=O)C1=C(C)C=CCC1(C)C,inactive,–
CCN(CC)c1ccc(C=O)cc1,inactive,–
COc1cccc(-c2ccc(/C=C\CN3CCCCCC3)cc2Cl)c1,inactive,–
CCOC(=O)[C@H](O)[C@@H](O)C(=O)OCC,inactive,–
